# Laboratory results published in the supplement of paper PMC8728848.
# This excerpt belongs to a sample that is enriched for the strongest signals.
# Key:
# Assay in all cases: glycan array binding signal (z-score within array); higher = stronger binding
# Conditions in all cases: glycan notation: IUPAC condensed, linker removed
# [1] = target: Gal(b1-4)GlcNAc(b1-6)GalNAc
# Method in brief: (§1)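 Arrays were curated from the Consortium for Functional Glycomics database, 3228 in total, and kept only where the protein sequence was available. Binding is expressed as a within-array Z-score. This score was averaged across arrays of the same protein sequence at different concentrations or buffers and across linkers, and negative values can be read as non-binding.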
# [2] = target: Gal3S(b1-4)[Fuc(a1-3)]GlcNAc
# Method in brief: as §1
# [3] = target: Gal3S(b1-4)[Fuc(a1-3)]GlcNAc6S
# Method in brief: as §1
# [4] = target: GalNAc(b1-4)GlcNAc(b1-2)Man(a1-3)[GalNAc(b1-4)GlcNAc(b1-2)Man(a1-6)]Man(b1-4)GlcNAc(b1-4)GlcNAc
# Method in brief: as §1
# [5] = target: GalNAc(b1-4)GlcNAc(b1-3)GalNAc(b1-4)GlcNAc
# Method in brief: as §1
# [6] = target: GlcNAc(a1-4)Gal(b1-4)GlcNAc
# Method in brief: as §1
# [7] = target: GlcNAc(b1-2)[GlcNAc(b1-4)]Man(a1-3)[GlcNAc(b1-2)Man(a1-6)]Man(b1-4)GlcNAc(b1-4)GlcNAc
# Method in brief: as §1
# [8] = target: GlcNAc(b1-2)[GlcNAc(b1-4)]Man(a1-3)[GlcNAc(b1-4)][GlcNAc(b1-2)[GlcNAc(b1-6)]Man(a1-6)]Man(b1-4)GlcNAc(b1-4)GlcNAc
# Method in brief: as §1
# GlcNAc(b1-3)Gal = target: GlcNAc(b1-3)Gal
# Method in brief: as §1
# [9] = target: GlcNAc(b1-3)Gal(b1-4)GlcNAc
# Method in brief: as §1
# [10] = target: GlcNAc(b1-3)Gal(b1-4)GlcNAc(b1-3)Gal(b1-4)GlcNAc(b1-3)Gal(b1-4)GlcNAc(b1-2)[GlcNAc(b1-3)Gal(b1-4)GlcNAc(b1-3)Gal(b1-4)GlcNAc(b1-3)Gal(b1-4)GlcNAc(b1-6)]Man(a1-6)[GlcNAc(b1-3)Gal(b1-4)GlcNAc(b1-3)Gal(b1-4)GlcNAc(b1-3)Gal(b1-4)GlcNAc(b1-2)Man(a1-3)]Man(b1-4)GlcNAc(b1-4)[Fuc(a1-6)]GlcNAc
# Method in brief: as §1
# [11] = target: GlcNAc(b1-3)Gal(b1-4)GlcNAc(b1-3)Gal(b1-4)GlcNAc(b1-3)GalNAc
# Method in brief: as §1
# Man(a1-2)Man(a1-3)Man = target: Man(a1-2)Man(a1-3)Man
# Method in brief: as §1
# [12] = target: Man(a1-2)Man(a1-3)[Man(a1-2)Man(a1-6)]Man(a1-6)[Man(a1-2)Man(a1-2)Man(a1-3)]Man(b1-4)GlcNAc(b1-4)GlcNAc
# Method in brief: as §1
# [13] = target: Man(a1-3)[Man(a1-6)]Man(a1-6)[Man(a1-2)Man(a1-3)]Man(b1-4)GlcNAc(b1-4)GlcNAc
# Method in brief: as §1
# [14] = target: Neu5Ac(a2-3)Gal(b1-3)GlcNAc
# Method in brief: as §1
# Neu5Ac(a2-3)Gal(b1-4)Glc = target: Neu5Ac(a2-3)Gal(b1-4)Glc
# Method in brief: as §1
# [15] = target: Neu5Ac(a2-3)Gal(b1-4)GlcNAc(b1-3)Gal(b1-4)GlcNAc(b1-3)GalNAc
# Method in brief: as §1
# [16] = target: Neu5Ac(a2-3)Gal(b1-4)[Fuc(a1-3)]GlcNAc(b1-3)GalNAc
# Method in brief: as §1
# [17] = target: Neu5Ac(a2-3)Gal(b1-4)[Fuc(a1-3)]GlcNAc(b1-6)[Neu5Ac(a2-3)Gal(b1-3)]GalNAc
# Method in brief: as §1
# Neu5Ac(a2-6)Gal = target: Neu5Ac(a2-6)Gal
# Method in brief: as §1
# [18] = target: Neu5Ac(a2-6)Gal(b1-4)GlcNAc(b1-2)Man(a1-3)[Neu5Ac(a2-6)Gal(b1-4)GlcNAc(b1-2)Man(a1-6)]Man(b1-4)GlcNAc(b1-4)GlcNAc
# Method in brief: as §1
# [19] = target: Neu5Ac(a2-6)Gal(b1-4)GlcNAc(b1-3)Gal(b1-4)GlcNAc
# Method in brief: as §1
# [20] = target: Neu5Ac(a2-6)Gal(b1-4)GlcNAc(b1-3)Gal(b1-4)GlcNAc(b1-3)Gal(b1-4)GlcNAc(b1-2)Man(a1-3)[Neu5Ac(a2-6)Gal(b1-4)GlcNAc(b1-3)Gal(b1-4)GlcNAc(b1-3)Gal(b1-4)GlcNAc(b1-2)Man(a1-6)]GalNAc
# Method in brief: as §1
binder,measurement,setting,value
PX9961U-pdi-543-24-543 (Parabacteroides distasonis) (protein) EEPVGEFLPGQVESEENIEGIVTGAYAVLDGYYASDAINSGCSNWQFGDVVSDDAYKGGGGTGDQNQIHLMEIFNANPTGIDFEARWAALYEGIKRCNQAIRLLNGSEVKNKEQRLAEMRFLRGHYYFNLKIIYNQIPWIDETLVDPNEYNKKSNIEFSSDQLWEKILEEFSAAYKVLPESQADYGRPTKMAARAYMAKVYLYQSKWKECLEACDEVIQSGKYELFPDFRNVFLPENDNCSEIIFAIQLSINDGSPNNENGSYGDRLLPPGGPYPVYGFLRPTQNLVNAYKTDVKGLPYNDGKDVSENDYVDVRLDHTLARPNIPFMDVQLYDWTPREASVYGPYSPKKRLVSLNSTYYSPIWPYVNALNFYVIRYADLLLWRAEAAIETGDLETGRKYINMIRERAKNTQHVKTMDQSQDAANYKVGVYDEPFKSKNEAVQALRMERRLEMAHEGIRFFDLVRWGVADEVINAYIAKEKVFRSHLQNAHFVKGKHEYFPIPQSMIDICGTEVMKQNPGY,glycan array binding signal (z-score),[1],-0.178
same,glycan array binding signal (z-score),[2],-0.303
same,glycan array binding signal (z-score),[3],-0.27
same,glycan array binding signal (z-score),[4],-0.253
same,glycan array binding signal (z-score),[5],0.352
same,glycan array binding signal (z-score),[6],-0.445
same,glycan array binding signal (z-score),[7],-0.415
same,glycan array binding signal (z-score),[8],-0.386
same,glycan array binding signal (z-score),GlcNAc(b1-3)Gal,-0.394
same,glycan array binding signal (z-score),[9],-0.432
same,glycan array binding signal (z-score),[10],-0.308
same,glycan array binding signal (z-score),[11],-0.417
same,glycan array binding signal (z-score),Man(a1-2)Man(a1-3)Man,-0.489
same,glycan array binding signal (z-score),[12],-0.408
same,glycan array binding signal (z-score),[13],6.64
same,glycan array binding signal (z-score),[14],-0.408
same,glycan array binding signal (z-score),Neu5Ac(a2-3)Gal(b1-4)Glc,-0.368
same,glycan array binding signal (z-score),[15],-0.376
same,glycan array binding signal (z-score),[16],3.69
same,glycan array binding signal (z-score),[17],1.28
same,glycan array binding signal (z-score),Neu5Ac(a2-6)Gal,-0.428
same,glycan array binding signal (z-score),[18],-0.347
same,glycan array binding signal (z-score),[19],-0.364
same,glycan array binding signal (z-score),[20],0.5
